Results: PubChem BioAssay AID2366 (The Scripps Research Institute Molecular Screening Center, 2010)
A number with no mark means an inactive call.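 How the source made its calls: active means compounds picked for the later follow-up tests because of their potency and selectivity; inactive means compounds skipped in follow-up as weaker or less selective.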

Assay: endogenous PME-1 and serine hydrolase inhibition – cell lysate, mouse brain cytosol, FP-rhodamine, gel ABPP, selectivity assay for PME-1 inhibitor project, dose response (AID 2366)
Conditions: gel-based ABPP

Row | SMILES | IC50 [µM]
1 | CC(C)(C)S(=O)(=O)/C(C#N)=C/c1cccn1S(=O)(=O)c1ccccc1 | > 50
2 | CS(=O)(=O)/C(C#N)=C/c1cccn1S(=O)(=O)c1ccc([N+](=O)[O-])cc1 | > 50
3 | N#C/C(=C\c1cccn1S(=O)(=O)c1cccc([N+](=O)[O-])c1)S(=O)(=O)c1ccc(F)cc1 | > 50
4 | N#C/C(=C\c1cccn1S(=O)(=O)c1cccc(C#N)c1)S(=O)(=O)c1ccc(F)cc1 | > 50
5 | CS(=O)(=O)/C(C#N)=C/c1cccn1S(=O)(=O)c1ccccc1 | > 50
